Data on 18 compounds can be found in PubChem BioAssay (EPA / NIEHS).

SMILES strings stand for the structures. Several values for one entry are separate records, joined by “and”; a condition that tells them apart may be missing. Equal values may be shown once. Activity calls are given as the source filed them. The calls were made as follows: active = hit-call score of the fitted dose curve at least 0.9, where 1 is the maximum; inactive = score below 0.9.

Read-out in this test: Insulin Like Growth Factor 1 (IGF1), IGF1 (gene 3479)
In words: LTEA_HepaRG_IGF1: Life Technologies and Expression Analysis (LTEA) Assay for Insulin Like Growth Factor 1 (IGF1) using HepaRG (AID 2283506). To be noted: mRNA level, 48 h; actives raise or lower the signal. The gist of the method: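 HepaRG, plated 48 h, then switched to serum-free induction media; test chemical 8-pt half-log from 100 uM (0.5% DMSO), duplicate, 48 h. Lysis in RLT, TaqMan qRT-PCR, norm. ACTB/GAPDH/POLR2A. Bidirectional fit vs DMSO.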
Regarding `Cc1nn(C)c(Oc2ccccc2)c1C=NOCc1ccc(C(=O)OC(C)(C)C)cc1`, the AC50 is 3.22 µM (active).

On to `CCCCOCCOCCOCc1cc2c(cc1CCC)OCO2`, for which the AC50 is 21.3 µM (active).

As to `S=C(S)NCCNC(=S)S.[Mn+2].[S-]C([S-])=NCCN=C([S-])[S-].[Zn+2]`, the AC50 was 1.35 µM (active) and 1.45 µM (active) and 2.57 µM (active).

As to `CCOC(=O)C(C)Oc1ccc(Oc2nc3ccc(Cl)cc3o2)cc1` (stereo not drawn), the AC50 was 20.2 µM (active).

Take `CCOC(=O)COc1cc(-n2ncc(C(F)(F)F)c(C)c2=O)c(F)cc1Cl`: the result was inactive.

`CSC(=O)c1cccc2nnsc12`: the compound was called inactive.

On to `O=C(O)c1ccccc1`, for which the result was inactive.

Regarding `CCCCOC(=O)[C@@H](C)Oc1ccc(Oc2ccc(C(F)(F)F)cn2)cc1`, the call was inactive.

Consider `CCCOC(=O)c1ccc(C(=O)OCCC)nc1`, for which the call was inactive.

As to `CC(=O)S[C@@H]1CC2=CC(=O)CC[C@]2(C)[C@H]2CC[C@@]3(C)[C@@H](CC[C@@]34CCC(=O)O4)[C@H]12`, the half-maximal activity concentration (AC50) is 68.7 µM (active).

Consider `CC(C)CCCCCCc1ccc(O)cc1`, for which the outcome was inactive.

`CCC(C)OC(=O)N1CCCCC1CCO` (stereo not drawn): the result was inactive.

On to `OB(O)O`, for which the call was inactive.

As for `C[C@]12C[C@H](O)[C@H]3[C@@H](CCC4=CC(=O)CC[C@@]43C)[C@@H]1CC[C@@H]2C(=O)CO`, the call was inactive.

Take `CC(C)(C)[C@@H](O)[C@@H](Cc1ccc(Cl)cc1)n1cncn1`: the outcome was inactive.

Consider `CCCCCOC(=O)COc1cc(N2C(=O)C3=C(CCCC3)C2=O)c(F)cc1Cl`, for which the compound was called inactive.

On to `CC(C)(c1ccc(O)cc1)c1ccc(O)cc1`, for which the compound was classed as inactive.

As for `C=CCOC(Cn1ccnc1)c1ccc(Cl)cc1Cl` (stereo not drawn), the AC50 was 18.3 µM (active).
